Screens: PubChem, National Center for Advancing Translational Sciences (NCATS)
An excerpt weighted towards active compounds, which were near 5.3% of everything screened.
FMDV inh: antivirals against foot and mouth disease virus; FMDV antiviral cell-based qHTS; 410,000 compounds, 1.2% hits; Potency, µM (highest dose often 57.9 µM), usual class: inhibitors; calls by dose curve; tested in HEK293T cells; also: read-out not given here; nearly all actives have a fitted effect of over 45% in size
Vaccinia Venus: inhibitors of vaccinia virus (Venus reporter); Potency, µM (highest dose often 36.5 µM), most hits filed as inhibitors; 330,000 compounds, 0.46% hits; Vaccinia virus Venus reporter expression, fluorescence; AID 720580; calls by dose curve; tested in A549 cells; also: nearly all actives have a fitted effect of over 30% in size
LASV entry inh: inhibitors of Lassa virus binding or cell entry. Potency, µM (highest dose often 37.9 µM), hits mostly inhibitors. AID 540256. Lassa virus pseudotype entry inhibition, cell reporter. 300,000 compounds, 1.2% hits; calls by dose curve; tested in HEK293 cells; also: nearly all actives have a fitted effect of over 50% in size
Vaccinia mCherry: vaccinia inhibition (mCherry reporter); Vaccinia virus mCherry reporter infection, fluorescence; Potency, µM (doses to about 36.5 µM), actives largely listed as inhibitors; 310,000 compounds, 0.63% hits; AID 720579; calls by dose curve; tested in A549 cells; also: nearly all actives have a fitted effect of over 35% in size
Marburg entry inh: blocks Marburg virus binding to or entry into cells; Marburg virus pseudotyped entry inhibition, cell reporter; Potency, µM (highest dose often 37.8 µM), hits mostly inhibitors; 300,000 compounds, 1.8% hits; AID 540276; calls by dose curve; tested in HEK293 cells
HCV inhibitor: HCV inhibition. Huh7.5.1 HCVcc-Cre infection, luciferase reporter, 44 h. Potency, µM (doses to about 41.8 µM), actives largely listed as inhibitors. 340,000 compounds, 3.4% hits. AID 651820; active = well fitted inhibition curve with a large enough effect; inconclusive = small, poorly fitted or top-dose-only effect, or another doubt; inactive = no such curve, though single readings can be large or run the other way
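Antiviral activity was scored by luciferase reporter output from cells infected with HCVcc-Cre (~0.5 moi) in presence of compound, 44 h infection period, cells seeded 1,000/well 4 h prior.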
Large screens that a line does not name were inactive.

Cn1c(=O)c(-c2ccc(F)cc2)nc2cnc(OCc3ccccc3)nc21	none (no result: Vaccinia Venus, LASV entry inh, Vaccinia mCherry, Marburg entry inh, HCV inhibitor)
Cc1cc(F)ccc1O[C@H]1C=C[C@@H](c2ccc3c(c2)OCO3)O[C@H]1CO	none (no result: FMDV inh, Vaccinia Venus, LASV entry inh, Vaccinia mCherry, HCV inhibitor)
C/C(=N\NC(=O)c1ccc(Cl)c(Cl)c1)c1ccccn1	Vaccinia Venus inconclusive, LASV entry inh 5.6µM, Vaccinia mCherry 1.3µM, Marburg entry inh inconclusive, HCV inhibitor 0.56µM
COc1cc(/C=N/Nc2nc3ccccc3s2)cc([N+](=O)[O-])c1O	none (no result: Vaccinia Venus, LASV entry inh, Vaccinia mCherry, Marburg entry inh)
COc1cccc(Nc2ncc3nc(C)c(=O)n(Cc4cccs4)c3n2)c1	none (no result: Vaccinia Venus, LASV entry inh, Vaccinia mCherry, Marburg entry inh, HCV inhibitor)
Cc1cc(C)c(S(=O)(=O)N2CCCCC2CCNC(=O)C(=O)NC2CC2)c(C)c1 (stereo not given)	LASV entry inh 0.89µM, Vaccinia mCherry inconclusive, Marburg entry inh inconclusive
COc1ccccc1-c1cc(C(F)(F)F)nc(S(=O)(=O)CCCC(=O)Nc2cc(C)on2)n1	FMDV inh 13µM, Vaccinia Venus inconclusive, Marburg entry inh inconclusive
CC(C)(Oc1ccc(Cl)cc1)C(=O)Nc1cccnc1	none
CC(Nc1nc(-c2ccc(F)cc2)cs1)c1nc2cc(C(F)(F)F)ccc2n1CCOCCO (stereo not given)	none (no result: LASV entry inh, Marburg entry inh)
COCC(C)n1c(C)cc(C(=O)COC(=O)CNC(=O)c2ccccc2)c1C (stereo not given)	none (no result: Vaccinia Venus, Vaccinia mCherry)
O=C(Nc1ccc(Oc2ccccc2)cc1)c1csc([C@H]2C[C@H](O)[C@@H](CO)O2)n1	FMDV inh 7.9µM (no result: LASV entry inh, Marburg entry inh, HCV inhibitor)
O=C(N/N=C/c1ccccc1O)C1CC(=O)N(c2ccc(F)cc2)C1 (stereo not given)	Vaccinia Venus inconclusive, LASV entry inh inconclusive, Vaccinia mCherry 14µM, Marburg entry inh inconclusive, HCV inhibitor inconclusive
Fc1ccccc1N1CCN(C2CCN(Cc3c[nH]c4ccccc34)CC2)CC1	LASV entry inh inconclusive, Marburg entry inh 9.2µM, HCV inhibitor inconclusive (no result: FMDV inh)
OC1(c2ccc(Cl)cc2)CCN(Cc2c[nH]c3ccccc23)CC1	LASV entry inh inconclusive, Marburg entry inh 2.8µM
Cc1ccc(Oc2c(C(N)=O)cc([N+](=O)[O-])cc2[N+](=O)[O-])cc1	FMDV inh inconclusive, Vaccinia Venus inconclusive, LASV entry inh inconclusive, Marburg entry inh inconclusive, HCV inhibitor 3.5µM
CCN(CC)C(=O)c1ccc2c3c(cccc13)C(=O)N(CCc1ccc(OC)c(OC)c1)C2=O	FMDV inh 32µM, Vaccinia Venus inconclusive, LASV entry inh inconclusive, Vaccinia mCherry inconclusive, Marburg entry inh inconclusive, HCV inhibitor inconclusive
Cc1cc(N2CCN(C(=O)c3ccco3)CC2)n2nc(-c3cccc(F)c3)cc2n1	FMDV inh inconclusive, Marburg entry inh inconclusive, HCV inhibitor 10µM (no result: Vaccinia Venus, Vaccinia mCherry)
CC1=CC(=O)C(Sc2ccc(C)cc2)=CC1=O	FMDV inh inconclusive (no result: LASV entry inh, Marburg entry inh, HCV inhibitor)
C[C@@H]1CN(C2CCN(C(=O)c3ccccc3Cl)CC2)C[C@H](C)O1	none (no result: FMDV inh, Vaccinia Venus, LASV entry inh, Vaccinia mCherry, HCV inhibitor)
CCO[C@@H]1C[C@@]1(C=C[C@@H](C)[C@H](OC)c1ccccc1Br)C(=O)OC	none (no result: FMDV inh, Vaccinia Venus, LASV entry inh, Vaccinia mCherry, HCV inhibitor)
COc1cccc(OC)c1C(=O)OCC(=O)N(c1ccccc1)C1CCCCC1	HCV inhibitor inconclusive (no result: Vaccinia Venus, LASV entry inh, Vaccinia mCherry, Marburg entry inh)
Cc1c(OCC(=O)N2CCC(C(=O)O)CC2)ccc2c3c(c(=O)oc12)CCC3	HCV inhibitor 0.32µM (no result: LASV entry inh, Marburg entry inh)
COc1ccc(NC(=O)N(CCC(C)C)C(C)c2cccs2)c(OC)c1 (stereo not given)	none (no result: Marburg entry inh, HCV inhibitor)
Cc1cc(S(=O)(=O)NC(C)C)ccc1OCC(=O)N1CCN(Cc2ccc3c(c2)OCO3)CC1	FMDV inh inconclusive, Vaccinia Venus inconclusive, LASV entry inh 8.2µM, Marburg entry inh inconclusive, HCV inhibitor inconclusive
COc1ccc(N2CCN(C(=O)Cn3cnc4sc(C)c(S(=O)(=O)N5CCCCC5)c4c3=O)CC2)cc1	LASV entry inh inconclusive (no result: HCV inhibitor)
Cc1ccc(Nc2nc(NCc3ccco3)nc3nccnc23)cc1	none (no result: FMDV inh, LASV entry inh, Marburg entry inh, HCV inhibitor)
CC(CCN1CCCc2nc(C)c(C)cc21)=NOC[C@@H](C)[C@H](OCc1ccccc1)C(C)C	none (no result: FMDV inh, Vaccinia Venus, LASV entry inh, Vaccinia mCherry, HCV inhibitor)
Cc1nc(N2CCN(C(=O)c3ccco3)CC2)c2c3c(sc2n1)CCCC3	Vaccinia mCherry inconclusive, Marburg entry inh inconclusive, HCV inhibitor 2.8µM (no result: FMDV inh)
COC(=O)C(NC(=O)c1ccccc1C)(Nc1ncc(S(=O)(=O)c2ccc([N+](=O)[O-])cc2)s1)C(F)(F)F (stereo not given)	FMDV inh inconclusive, LASV entry inh inconclusive, Marburg entry inh inconclusive (no result: Vaccinia Venus, Vaccinia mCherry)
Cc1cc2nc(C3CCCN(C(=O)NCc4ccccc4)C3)[nH]c2cc1C (stereo not given)	none
COc1cc(OC)cc(C(=O)Oc2ccc(/C=N/Nc3nc4ccccc4s3)cc2OC)c1	LASV entry inh inconclusive, Marburg entry inh inconclusive, HCV inhibitor inconclusive
O=C(/C=C/c1ccccc1Cl)Nc1cccc(S(=O)(=O)NC2=NCCCCC2)c1	Marburg entry inh inconclusive, HCV inhibitor inconclusive
CC1CCCC(C)N1CC(O)COCc1ccccc1 (stereo not given)	Marburg entry inh 6.3µM
O=C(N/N=C/c1ccc(O)cc1)c1ccc(NC(=O)c2ccccc2Br)cc1	Vaccinia Venus inconclusive, LASV entry inh 2.5µM, Vaccinia mCherry inconclusive, Marburg entry inh inconclusive
Cc1nc(N2CCN(C(=O)c3cccs3)CC2)c2c3c(sc2n1)CCCC3	FMDV inh 25µM, Vaccinia Venus inconclusive, LASV entry inh inconclusive, Vaccinia mCherry inconclusive, HCV inhibitor 11µM
CNCCOc1ccccc1-c1ccccc1	none
COc1ccc(NC(=O)c2cnc(SC)n2-c2ccc(F)cc2)c(OC)c1	FMDV inh inconclusive, LASV entry inh inconclusive, Marburg entry inh 13µM, HCV inhibitor inconclusive
O=C(Nc1ccc(N2CCOCC2)c(Cl)c1)c1ccc(Br)o1	LASV entry inh inconclusive, HCV inhibitor 10µM
CN(CCCC(=O)Nc1ccncc1)S(=O)(=O)c1ccc(Cl)cc1	FMDV inh inconclusive, LASV entry inh inconclusive, HCV inhibitor 10µM (no result: Vaccinia Venus, Vaccinia mCherry)
COc1ccc(-n2c(COc3ccc(Cl)cc3)nnc2SCc2ccc(C#N)cc2)cc1	Vaccinia Venus inconclusive, LASV entry inh inconclusive, Vaccinia mCherry inconclusive, HCV inhibitor inconclusive
COc1ccc(NC(=S)Nc2ccccn2)c(OC)c1	LASV entry inh inconclusive, HCV inhibitor 11µM
O=C(O)c1ccc(N2C(=O)/C(=C/c3ccc(-c4ccc([N+](=O)[O-])cc4)o3)C=C2c2ccccc2)cc1	FMDV inh 16µM
C#CCn1c(COc2ccccc2C)nc2ccccc21	Marburg entry inh inconclusive (no result: HCV inhibitor)
COC(=O)c1cc(CNC(=O)c2ccc3ccccc3n2)cc(NC(=O)c2cccc(OC)c2)c1	none (no result: LASV entry inh, Marburg entry inh, HCV inhibitor)
COc1cc(NC(=O)CCNS(=O)(=O)c2ccc3c(c2)CCN3C(=O)C2CC2)cc(OC)c1	LASV entry inh inconclusive (no result: Marburg entry inh, HCV inhibitor)
Cc1ccc(C2/C=C\CC(NC(=O)OCC3c4ccccc4-c4ccccc43)CC(=O)N2Cc2ccccc2)cc1 (stereo not given)	HCV inhibitor 18µM (no result: LASV entry inh, Marburg entry inh)
